Screening results as filed in PubChem.
An excerpt weighted towards active compounds, which were near 2.4% of everything screened.
D2 ag-1: HTS Assay for Allosteric Agonists of the Human D2 Dopamine Receptor: Primary Screen for Agonists | D(2) dopamine receptor (Homo sapiens), P14416 | HEK293 T-REx D2 cells, calcium flux agonist mode | activation, % at 2 µM | 0.53% of 340,000 active | AID 485358, 2010;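 active means activation over 3 SD above normal in the single-dose calcium agonist read, cut at about 30% in these data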
Target sequence (P14416 whole entry, looked up): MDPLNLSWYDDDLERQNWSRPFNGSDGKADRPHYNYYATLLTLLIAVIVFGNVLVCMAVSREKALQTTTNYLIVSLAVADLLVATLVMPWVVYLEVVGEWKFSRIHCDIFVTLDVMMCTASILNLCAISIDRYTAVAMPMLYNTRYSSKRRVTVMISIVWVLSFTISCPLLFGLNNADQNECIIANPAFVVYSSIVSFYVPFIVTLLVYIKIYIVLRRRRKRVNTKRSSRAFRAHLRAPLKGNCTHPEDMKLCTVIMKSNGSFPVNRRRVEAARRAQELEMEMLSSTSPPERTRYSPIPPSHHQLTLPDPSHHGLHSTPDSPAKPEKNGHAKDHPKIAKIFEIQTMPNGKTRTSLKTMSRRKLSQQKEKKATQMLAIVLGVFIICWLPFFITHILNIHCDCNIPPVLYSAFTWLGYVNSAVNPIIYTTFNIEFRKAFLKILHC
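HEK293 Trex D2 cells, tetracycline-induced, o/n 30 C 5% CO2; no-wash Ca dye, RT 30–90 min; 10-cycle baseline, 23 nl cpd added, kinetic Ca read 180 s; agonist hits = positive Ca response.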
D2 PAM-1: Beta-Arrestin HTS for Positive Allosteric Modulators of the Human D2 Dopamine Receptor: Potentiators. D(2) dopamine receptor (Homo sapiens), P14416. DiscoveRx D2 beta-arrestin cells, luminescence, 90 min; 100% = 57 uM dopamine signal. potentiation, % (test concentration not listed). 0.23% of 360,000 active. AID 624464, 2012; in the data active means potentiation above about 50%; inconclusive means mostly about 30% to 49%
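PathHunter beta-arrestin assay in DiscoveRx D2 cells. Compounds were added with an EC20 of dopamine (50 nM final) for 90 min at 37 deg C. Luminescence was read 1 h after detection reagent, with 57 uM dopamine as the EC100 control.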
D2 antagonist: HTS Assay for Allosteric Antagonists of the Human D2 Dopamine Receptor: Primary Screen for Antagonists. D(2) dopamine receptor (Homo sapiens), P14416. HEK293 TREx D2 cells, calcium flux, dopamine EC80. inhibition, % at 10 µM. 2% of 340,000 active. AID 485344, 2010; in the data active means inhibition above about 30%; inactive means below that, where a call was filed
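In this primary screen, negative modulation is detected by tracking calcium flux after an EC80 dopamine challenge in inducible HEK293 T-REx D2 cells preexposed to test compound for 180 s.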
D2 ag-2: Beta-Arrestin HTS for Positive Allosteric Modulators of the Human D2 Dopamine Receptor: Agonists | D(2) dopamine receptor (Homo sapiens), P14416 | DiscoveRx PathHunter D2 beta-arrestin, luminescence, 90 min; 100% = 57 uM dopamine signal | activation, % (concentration not given with the values) | 0.084% of 360,000 active | AID 624465, 2012; in the data active means activation above about 40%; inconclusive means between about 15% and that limit
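DiscoveRx PathHunter D2 beta-arrestin cells (2,100/well) attached overnight, then compound-stimulated 90 min at 37 C in HBSS/10 mM HEPES/0.1% Tween-20 buffer; beta-galactosidase complementation read by luminescence after 1 h at ambient temperature. Dopamine 57 uM final (EC100) as control.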
D2 PAM-2: HTS Assay for Positive Allosteric Modulators of the Human D2 Dopamine Receptor: Primary Screen for Potentiators. D(2) dopamine receptor (Homo sapiens), P14416. AID 485347, 2010. HEK293 T-REx D2, calcium flux, EC20 dopamine potentiation. 0.34% of 340,000 active. potentiation, % at 10 µM;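 active means potentiation over 3 SD above the plate norm, cut at about 30% in these data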
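Potentiation of an EC20 dopamine calcium response is measured in a force-coupled, tetracycline-inducible Hek293 Trex D2 line. Compound-only kinetic reads over 180 s flag agonists before dopamine addition.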
Each line names hits and unclear results; the compound was inactive in the other large screens.

Cn1c(=O)c2ccccc2n(CC(=O)NCCC2=CCCCC2)c1=O	D2 antagonist 40.9
O=C(CN1CCc2ccccc2C1)Nc1ccccc1Cl	D2 ag-1 30.5, D2 antagonist 60.6
CC(=O)c1cccc(NC(=O)c2ccc3c(c2)CCCC3)c1	D2 antagonist 33
COc1cccc(N2C(=O)C(CC(=O)Nc3cccc(F)c3)N(C3CCCC3)C2=O)c1 (stereo not given)	none (no result: D2 PAM-1, D2 antagonist, D2 ag-2)
O=C(CSc1nc2c([nH]c3ccccc32)c(=O)n1-c1ccccc1)Nc1ccc2c(c1)OCCO2	none (no result: D2 PAM-1, D2 antagonist, D2 ag-2)
CN(Cc1ccccc1)C(=C(Cl)Cl)/C(=C1/NCCN1C)[N+](=O)[O-]	none
CCCc1nnc(NC(=O)c2nc(S(=O)(=O)Cc3cccc(C)c3)ncc2Cl)s1	D2 PAM-2 30
O=C(NCc1ccc(F)cc1)c1cc2ccccc2o1	D2 PAM-2 52
CCOC1OC(=O)C(Cl)=C1Nc1ccc(C)cc1 (stereo not given)	none
COc1cc(CNc2ccc3[nH]c(=O)[nH]c3c2)cc(Br)c1OCC(=O)NC(C)(C)C	none
Cc1onc(-c2ccccc2)c1C(=O)NNC(=S)NC(=O)c1ccc(Cl)cc1Cl	D2 ag-1 32, D2 antagonist 30
Cc1ccc(NC(=O)COc2coc(CN3CCN(Cc4ccccc4)CC3)cc2=O)cc1	none
O=C(Cn1ccc([N+](=O)[O-])n1)N1CCc2ccccc21	none
COc1cc(C2C(C(=O)Nc3ccccc3)=C(C)Nc3nnnn32)cc(OC)c1OC (stereo not given)	none (no result: D2 ag-1, D2 PAM-1, D2 antagonist, D2 ag-2)
COC(=O)C1Sc2[nH]c(=O)sc2C2c3ccccc3OC(=O)C12 (stereo not given)	none
CC1CCN(Cc2cnc(Cl)s2)CC1	none
COc1ccc(CCN(C)C(=O)CCNS(=O)(=O)c2ccccc2C(F)(F)F)cc1OC	D2 antagonist 34.7
CCN1CCCC1CNC(=O)c1cc2c(OC)c(OC)c(OC)cc2[nH]1 (stereo not given)	D2 antagonist 83
O=[N+]([O-])c1cccc(NC(=S)NCCc2ccccc2)c1	D2 antagonist 79.7
O=C(N/C(=C\c1ccc(Br)cc1)C(=O)N1CCOCC1)c1ccc(Br)o1	none (no result: D2 PAM-2)
CCOc1ccccc1N1CCN(CC(O)COC2CCCc3ccccc32)CC1 (stereo not given)	D2 antagonist 78
C(=Nc1ccc(Nc2ccccc2)cc1)c1ccc2ccccc2c1	D2 PAM-1 52.0
Cc1[nH]c2ccccc2c1C(=O)CN1CCN(C2CCCCC2)CC1	D2 antagonist 58.2 (no result: D2 PAM-1, D2 ag-2)
O=C(O)CC/C(=N\Nc1ccc(S(=O)(=O)N2CCOCC2)cc1[N+](=O)[O-])c1cccs1	D2 antagonist 30.0
C/C(=N\NC(=O)CN(c1ccccc1)S(C)(=O)=O)c1ccccc1O	D2 antagonist 43.9
CCOC(=O)c1cc(S(=O)(=O)Nc2ccc(Br)c(C)c2)[nH]n1	none (no result: D2 PAM-1, D2 antagonist, D2 ag-2)
Cn1cc(C(=O)NCCc2ccccc2)c(=O)c2cc(S(=O)(=O)N3CCCCCC3)ccc21	none (no result: D2 PAM-1, D2 antagonist, D2 ag-2)
Cc1cc(C)c2c(=O)cc(CSc3nnc(-c4ccccc4)n3C)[nH]c2c1	none (no result: D2 PAM-1, D2 antagonist, D2 ag-2)
Cc1cccc(S(=O)Cc2ccc(C(=O)NC3CCN(Cc4ccccc4)CC3)o2)c1 (stereo not given)	D2 antagonist 44
COCCN(C(=O)COC(=O)/C=C/c1ccc(C(F)(F)F)cc1)c1c(N)n(Cc2ccccc2)c(=O)[nH]c1=O	D2 antagonist 45
O=C(Nc1c(C(=O)Nc2ccc(F)cc2)oc2ccccc12)c1cc2ccccc2o1	none (no result: D2 PAM-1, D2 antagonist, D2 ag-2)
CCn1c(SCc2ccc(OC)c(F)c2)nc2ccccc2c1=O	D2 PAM-2 33
O=C(Nc1ccccc1N1CCOCC1)c1ccccc1NS(=O)(=O)c1ccc(F)c(F)c1	none
O=C1N(CN2CCN(c3cccc(Cl)c3)CC2)c2ccccc2C12OCCCO2	D2 antagonist 33
CC(=O)c1ccc(OCC(O)CN2CCOCC2)cc1 (stereo not given)	none
Clc1ccccc1N1CCN(Cc2ccc(Br)o2)CC1	none (no result: D2 ag-1, D2 antagonist, D2 PAM-2)
Cc1ccc(-c2nc(CN3CCCCC3CCN3CCCC3=O)c(C)o2)o1 (stereo not given)	none (no result: D2 ag-1, D2 antagonist, D2 PAM-2)
Brc1ccc(C=Nc2ccc(Nc3ccccc3)cc2)s1	D2 PAM-1 87.4, D2 ag-2 inconclusive
COc1ccc(S(=O)(=O)N2CCCCCC2)cc1C(=O)N(C)Cc1c(F)cccc1Cl	none
CC1CCCC(C)N1C(=O)c1ccc(S(=O)(=O)NCc2ccco2)cc1 (stereo not given)	D2 antagonist 36.7 (no result: D2 PAM-2)
CCN(CC)CCOC(=O)c1ccc(NC(=O)CSc2nnc(-c3cccs3)n2CC)cc1	D2 PAM-1 74 (no result: D2 ag-1, D2 antagonist, D2 PAM-2)
COc1ccc(CCNC(=O)CSc2nnc(-c3ccc(C)cc3)c(-c3ccc(C)cc3)n2)cc1OC	none (no result: D2 ag-1, D2 PAM-1, D2 antagonist, D2 ag-2)
S=C(Nc1cccc(Cl)c1Cl)NC1CCN(Cc2ccccc2)CC1	D2 antagonist 71
CC(C(=O)N1CCc2ccccc21)N(C)CC(=O)Nc1cccc(F)c1 (stereo not given)	D2 antagonist 39
CC(=C/c1ccc(C(C)C)cc1)/C=N/NC(=O)c1ccncc1	D2 antagonist 36.1
CC(C)Oc1cccc(C(=O)Nc2ccc3oc(-c4ccccc4)nc3c2)c1	none (no result: D2 PAM-1, D2 antagonist, D2 ag-2)
Cc1ccc(CSC2=NC(C)(C)Nc3ccccc32)c(C)c1	none (no result: D2 PAM-1, D2 antagonist, D2 ag-2)
Cc1ccc(C)c(Cn2ncc3ccccc32)c1	D2 PAM-2 41
Cc1cc(C)cc(NC(=O)CSc2ccc(-c3ccccn3)nn2)c1	none
[N-]=C=C1C(=O)NC(=O)C([n+]2ccc(-c3ccncc3)cc2)C1c1ccccc1C(F)(F)F (stereo not given)	D2 antagonist 35
COc1ccc(C(=O)c2cn(Cc3ccccc3F)c3ccc(F)cc3c2=O)cc1	none (no result: D2 PAM-1, D2 antagonist, D2 ag-2)
COc1ccc(OC)c(NCc2cccn2-c2nnc(N3CCCCC3)s2)c1	none (no result: D2 PAM-1, D2 antagonist, D2 ag-2)
Cc1ccc(C(=O)Nc2cccc(C(F)(F)F)c2)cc1Nc1cnccn1	D2 antagonist 58.6
CC(C)OCCCNc1ncnc2c1nc1n2CCCC1	D2 antagonist 33
COc1ccc(NC(=O)c2cc3c(s2)-c2c(C)cccc2OC3)cc1Cl	none (no result: D2 PAM-1, D2 antagonist, D2 ag-2)
OC1CCN(Cc2ccc3ccccc3c2)CC1	D2 antagonist 46
O=C(Nc1ccno1)Nc1ccc(Cl)cc1Cl	D2 PAM-1 61.6, D2 ag-2 inconclusive
CSc1ccc(/C=C(\C(=O)O)c2ccc(S(=O)(=O)N3CCCC3)s2)cc1	D2 antagonist 36
COCCSc1nc2c([nH]c3ccccc32)c(=O)n1-c1ccc(OC)c(OC)c1	none (no result: D2 PAM-1, D2 antagonist, D2 ag-2)
